We go through 34 compounds from PubChem BioAssay (EPA / NIEHS).

The structures appear in SMILES notation. Inconclusive results are not listed. Activity calls are given as the source filed them. How the source made its calls: active means hit-call score of the fitted dose curve at least 0.9, where 1 is the maximum; inconclusive means response in the unintended direction; inactive means score below 0.9.

Assay [1] in a line: Tanguay_ZF_120hpf_TRUN_legacy: (Legacy) Oregon State University Tanguay Lab 120 Hour Post-fertilization zebrafish Assay for Truncated Body (AID 2283655). The method, boiled down:
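Binary presence/absence of truncated body is recorded at 120 hpf by brightfield, with non-mortality endpoints skipped after death. Exposure is static from 6 hpf in sealed dark plates at 28C, using dechorionated wild-type zebrafish, 0.64% DMSO.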

Assay [2] in a line: Tanguay_ZF_120hpf_NC_legacy: (Legacy) Oregon State University Tanguay Lab 120 Hour Post-fertilization zebrafish Assay for Notochord and Tail Malformation (AID 2283656). The method, boiled down: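 Dechorionated Tropical 5D wild-type zebrafish embryos, one per well from 6 hpf, statically exposed to 120 hpf at 28C in 0.64% DMSO final. Notochord distortion scored present/absent by brightfield; dead embryos excluded.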

Assay [3] concerns Thyroperoxidase (TPO), gene 54314. In words: CCTE_Simmons_AUR_rTPO: CCTE's Amplex UltraRed Assay for Thyroperoxidase (TPO) Inhibition, Simmons Lab (AID 2283662).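 Further: potency for loss of signal meaning inhibition of peroxidase activity.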 The method, boiled down: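 Rat thyroid microsomes (5 ug protein) were incubated with test compound (8 concentrations, 5 nM–87.5 uM final, 0.5% DMSO), 25 uM Amplex UltraRed and 300 uM H2O2 in 200 mM phosphate buffer for 30 min at 37C in the dark; fluorescence read at 544/590 nm.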

The nature of assay [4]: CCTE_Simmons_CellTiterGLO_HEK293T: Viability Assessment in CCTE's Assays for Thyroperoxidase (TPO) Inhibition, Simmons Lab (AID 2283665).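 On AC50: cells exposed to compound for 24 h before readout; actives reduce ATP signal below DMSO vehicle meaning cytotoxicity.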 The method, boiled down:
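HEK293T cells in DMEM with 1% FBS, dosed 24 h at 37C with 8 concentrations, 5 nM–87.5 uM final, 0.5% DMSO. ATP measured by CellTiter Glo luminescence; loss of signal vs DMSO, three biological replicates.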
On the technique in general: In ATP-based viability assays light output follows the ATP content of the culture.

Assay [5] can be described thus: Tanguay_ZF_120hpf_TR_legacy: (Legacy) Oregon State University Tanguay Lab 120 Hour Post-fertilization zebrafish Assay for Touch Response (AID 2283667). The method, boiled down:
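5D WT embryos; static exposure to 120 hpf, 28C, sealed/dark; DMSO 0.64% v/v final. TR scored present/absent; dead embryos excluded. Pos ctrl 5uM trimethyltin chloride.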

One may read the AC50 as the concentration at which the activity in the assay is half-maximal.

As for `O=c1c(-c2ccc(O)cc2)coc2cc(O)ccc12`, the compound was called inactive in assay [1], in assay [2] and in assay [5]. The AC50 is 9.2 µM (active) in assay [3] and 0.393 µM (active) in assay [4].
Turning to `CC[C@H](c1ccc(O)cc1)[C@@H](CC)c1ccc(O)cc1`, the result in assay [1], in assay [2] and in assay [5] was inactive. Further, the AC50 in assay [3] is 4.36 µM (active); in assay [4], 2.25 µM (active).
Turning to `CN(C)C=O`, the compound was called inactive in assay [1] and in assay [5].
For the compound `NC(=O)N1C(=O)C(C(=O)c2cc(Cl)cs2)c2cc(F)c(Cl)cc21` (stereo not given), the compound was called inactive in assay [1], in assay [2] and in assay [5].
As to `OCCC(F)(F)C(F)(F)C(F)(F)C(F)(F)C(F)(F)C(F)(F)F`, the call in assay [1] and in assay [5] was inactive.
On to `Cc1cc(CCN2CCN(c3nsc4ccccc34)CC2)cc2c1NC(=O)CC2(C)C`, for which the values for the AC50 in assay [1], in assay [2] and in assay [5] were 3.08 µM (active), 4.88 µM (active) and 6.3 µM (active), respectively.
`CC(C)CCCCCCOC(=O)CCCCC(=O)OCCCCCCC(C)C`: the call in assay [1], in assay [2] and in assay [5] was inactive.
For `Cc1oc(-c2ccccc2)nc1CCOc1ccc(C[C@H](Nc2ccccc2C(=O)c2ccccc2)C(=O)O)cc1`, the result in assay [1] and in assay [5] was inactive. Further, the results for the AC50 in assay [3] and in assay [4] were 27.5 µM (active) and 12.1 µM (active), respectively.
As for `CC(=O)NC1(c2cccc(F)c2)CCN(CC[C@@]2(c3ccc(Cl)c(Cl)c3)CN(c3ccccc3)C(=O)CO2)CC1`, the compound was classed as inactive in assay [1], in assay [2] and in assay [5].
For the compound `CC[C@H](C)[C@@H](C(=O)O)n1sc2ccccc2c1=O`, the call in assay [1], in assay [2] and in assay [5] was inactive.
`c1ccc2cc3c(ccc4ccccc43)cc2c1`: the compound was called inactive in assay [1] and in assay [5]. Further, the values for the AC50 in assay [3] and in assay [4] were 22.6 µM (active) and 43.8 µM (active), respectively.
Turning to `CN1CCC[C@H]1c1cccnc1`, the call in assay [1], in assay [2] and in assay [5] was inactive.
Regarding `CCCCCCCCC(=O)O`, the result in assay [1], in assay [2] and in assay [5] was inactive.
With `OC1CCCCC1`, the compound was called inactive in assay [1], in assay [2] and in assay [5].
With `CC(=O)CC(C)(C)O`, the result in assay [1], in assay [2] and in assay [5] was inactive.
In the case of `CCc1ccc(CCOc2ccc(CC3SC(=O)NC3=O)cc2)nc1` (stereo not given), the compound was called inactive in assay [1], in assay [2] and in assay [5].
As for `CC(C)(C)CC(C)(C)c1ccc(O)c(-n2nc3ccccc3n2)c1`, the compound was called inactive in assay [1] and in assay [5].
Regarding `CCc1nn(C2CCCCC2)c2cc(C3(C#N)CCC(C(=O)O)CC3)ccc12` (stereo not given), the AC50 was 0.171 µM (active) in assay [1] and 2.48 µM (active) in assay [5]. Further, the compound was classed as inactive in assay [2].
Turning to `CCCCCCCCCCCCCC[N+](C)(C)C`, the values for the AC50 in assay [3] and in assay [4] were 38.4 µM (active) and 13.7 µM (active), respectively.
With `CCC(C)(C)C1CCC(O)CC1` (stereo not given), the call in assay [1], in assay [2] and in assay [5] was inactive.
For the compound `OCCC(F)(F)C(F)(F)C(F)(F)C(F)(F)C(F)(F)C(F)(F)C(F)(F)C(F)(F)F`, the call in assay [1], in assay [2] and in assay [5] was inactive.
As for `COc1ccc([N+](=O)[O-])cc1N`, the compound was called inactive in assay [1], in assay [4] and in assay [5]. Also, the AC50 in assay [3] was 3.52 µM (active).
Regarding `CC(C)(C)c1cccc(C(C)(C)C)c1O`, the compound was called inactive in assay [2]. Also, the AC50 was 2.68 µM (active) in assay [3] and 10.2 µM (active) in assay [4].
`CCCCCCCC(=O)O`: the call in assay [1], in assay [2] and in assay [5] was inactive.
`CCCCCCCCCCCCCCCS(=O)(=O)Oc1ccccc1`: the result in assay [1] and in assay [5] was inactive.
For the compound `N#C[C@@H]1CC(F)(F)CN1C(=O)CNC1CC2CCC(C1)N2c1ncccn1` (stereo not given in full), the compound was classed as inactive in assay [1] and in assay [4]. In assay [3], the AC50 was 36.6 µM (active).
Regarding `c1ccc2c(c1)ccc1ccccc12`, the result in assay [1], in assay [2] and in assay [5] was inactive.
As for `c1ccc2c(c1)Cc1ccccc1-2`, the compound was called inactive in assay [2] and in assay [5].
As to `Oc1cccc(O)c1`, the compound was classed as inactive in assay [2] and in assay [4]. Besides, the AC50 in assay [3] is 0.0137 µM (active).
For `COC(=O)CCCCC(=O)OC`, the compound was called inactive in assay [1], in assay [2] and in assay [5].
Take `O=C(O)Cc1cc(I)c(Oc2cc(I)c(O)c(I)c2)c(I)c1`: the result in assay [1], in assay [2] and in assay [5] was inactive.
For the compound `CCCCOCCO`, the call in assay [2] was inactive.
As to `O=[N+]([O-])c1ccc(O)cc1`, the compound was classed as inactive in assay [1], in assay [2] and in assay [5].
Turning to `COCC(C)OCC(C)O` (stereo not given), the compound was called inactive in assay [2] and in assay [5].
